Here are results for 98 compounds from PubChem BioAssay AID431 (Sanford-Burnham Center for Chemical Genomics, 2006).

Among all 63,000 compounds or so, about 1,100 (1.7%) were called active. This excerpt belongs to a sample that is enriched for actives. Potency and affinity values are given separately. Values without a mark were called inactive.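 How the source made its calls: active means compounds whose percent cytotoxicity in the single-dose primary screen, scaled between solvent and toxic-drug controls, exceeds 50; inactive means the rest.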

This assay is described as follows: cytotoxicity in KRAS-transformed pancreatic duct cells, primary screen, cell-based, fluorescence, HTS (AID 431).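 Further: 0% = DMSO solvent wells and 100% = doxorubicin-treated wells.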 Conditions: HPDE-C7K KRASV12 cells, Alamar Blue viability, 48 h; at 10 µM; active compounds read high. A general note: The colour change of resazurin is a common sign of viable cells or microbes.
Regarding `c1ccc(CNc2c3c(nc4ncnn24)CCCC3)nc1`, the cytotoxicity was -2.6%.

With `COc1ccc(-c2nc3ccccc3s2)cc1O`, the cytotoxicity was -3.4%.

On to `COc1ccc(NS(=O)(=O)c2cc(C)ccc2C)cc1`, for which the cytotoxicity was 35.3%.

Turning to `CCn1c(SCC(=O)Nc2oc(-c3ccccc3)c(-c3ccccc3)c2C#N)nnc1-c1ccco1`, the cytotoxicity is 29.1%.

Take `COc1cccc(CN(C)CC(=O)NC(=O)NCc2ccco2)c1`: the cytotoxicity was -9.5%.

Regarding `COC(=O)c1c(NC(=O)c2ccc(Br)s2)sc2c1CCC2`, the cytotoxicity was 64.4% (active).

`COC(=O)c1ccccc1NC(=O)c1ccc(-c2ccccc2F)o1`: the cytotoxicity was 90.9% (active).

For the compound `CCS(=O)(=O)N1CCN(c2cccc(C)c2C)CC1`, the cytotoxicity was -2.5%.

As to `N#Cc1c(NC(=O)CSc2nnnn2C2CCCCC2)sc2c1CCCC2`, the cytotoxicity was -26.1%.

With `Cc1nc(N2CCCC2)c2nnn(Cc3ccccc3Cl)c2n1`, the cytotoxicity was -7.7%.

As to `O=C(c1ccco1)N1CCN(c2ncnc3c2cnn3-c2ccccc2)CC1`, the cytotoxicity was -0.8%.

Consider `c1ccc(-c2oc3ncnc(NCCCN4CCOCC4)c3c2-c2ccccc2)cc1`, for which the cytotoxicity is 59.8% (active).

Take `CCc1nnc(NC(=O)c2ccc(S(=O)(=O)N(CCOC)CCOC)cc2)o1`: the cytotoxicity is -0.3%.

For `Cc1ccc2cc(CN(CCCO)S(=O)(=O)c3cccc4nsnc34)c(=O)[nH]c2c1C`, the cytotoxicity is -8.7%.

In the case of `CCC1Oc2ccc(C)cc2N(CC(=O)NCCC2=CCCCC2)C1=O` (stereo not drawn), the cytotoxicity is 0%.

`CC1(C)Cc2c(C#N)c(NCCN3CCOCC3)nc(-c3ccco3)c2CO1`: the cytotoxicity is 8.7%.

Take `c1coc(-c2nc3nc4ccccc4n3nc2-c2ccco2)c1`: the cytotoxicity was 67.4% (active).

For `CCOC(=O)c1c(C)n(CC(O)c2ccccc2)c2ccc(O)cc12` (stereo not drawn), the cytotoxicity is -7.5%.

Take `Fc1cccc(F)c1CN1CCN(c2ncccn2)CC1`: the cytotoxicity is -1.5%.

Turning to `COC(=O)CC1Oc2ccccc2N(Cc2ccc(C)cc2)C1=O` (stereo not drawn), the cytotoxicity was 1.3%.

Regarding `CS(=O)(=O)Nc1cccc2cccnc12`, the cytotoxicity was 14.8%.

In the case of `COc1ccc(CCNC(=O)CSc2nnc(-c3cccc(C)c3)o2)cc1OC`, the cytotoxicity is -3.4%.

Regarding `O=C(CN1C(=O)CCSc2ccccc21)Nc1ccccc1`, the cytotoxicity was -22.3%.

Take `Cc1ccccc1-c1nnc2s/c(=C\c3ccc(N(C)C)cc3)c(=O)n12`: the cytotoxicity was 3.5%.

On to `COc1cc(NS(=O)(=O)c2ccc(C)cc2)c2ncccc2c1`, for which the cytotoxicity is 69.8% (active).

Regarding `COc1cc(C2C(C(C)=O)=C(C)Nc3ncnn32)ccc1O` (stereo not drawn), the cytotoxicity is 2.2%.

`COC(=O)COc1ccc(S(=O)(=O)NCCC2=CCCCC2)cc1`: the cytotoxicity is -11.9%.

Take `Cc1ccc(-c2c(C)c(-c3ccc(F)cc3)nc(N)c2C#N)o1`: the cytotoxicity is 19.3%.

Turning to `O=C(CCc1ccccc1)Nc1ccc(NC(=O)c2ccco2)cc1`, the cytotoxicity was -8.3%.

Consider `CCOC(=O)N1CCN(C(=O)c2cnn3c(C(F)F)cc(-c4ccc(C)cc4)nc23)CC1`, for which the cytotoxicity was 4.7%.

Consider `CCCCCCc1cc2cc(-c3nnc(-c4ccccc4O)o3)c(=O)oc2cc1O`, for which the cytotoxicity is 55.8% (active).

As for `COc1cc(NC(=O)c2ccc(COc3ccccc3Br)o2)cc(OC)c1OC`, the cytotoxicity is 68.9% (active).

For `CCOc1ccc(NC(=O)Nc2ccc3nccnc3c2)cc1`, the cytotoxicity is 8.3%.

Take `COc1ccccc1C1(CC(=O)N2CCOCC2)CCOC(C(C)C)C1` (stereo not drawn): the cytotoxicity was -15.3%.

Consider `O=C(c1cc2ccccn2n1)N1CCCC1`, for which the cytotoxicity is 8%.

For `O=C(O)Cn1cccc1C(=O)c1ccccc1`, the cytotoxicity is -0.1%.

As for `CCCC(C(=O)NC1CCCC1)N(C(=O)Cn1nnc(-c2ccc(C)o2)n1)C1CCCC1` (stereo not drawn), the cytotoxicity is -0.4%.

In the case of `COC(=O)c1c(N)sc(C(C)=O)c1C`, the cytotoxicity was 0%.

As for `Cc1nc2ccccc2c(=O)n1/N=C/c1cccnc1`, the cytotoxicity is 20.1%.

Take `CCC(=O)N/C=C/n1cnc2cc(C(F)(F)F)ccc21`: the cytotoxicity was 15.3%.

As for `CC1(C)C(=O)Nc2ccccc2N1C(=O)CN1C(=O)c2ccccc2C1=O`, the cytotoxicity was -3.5%.

Take `C=CCNc1oc(Cc2cccc3ccccc23)nc1C#N`: the cytotoxicity is -8.6%.

For the compound `Cc1cc(-c2[nH]nc3c2C(c2ccsc2)C(C#N)=C(N)O3)c(C)s1` (stereo not drawn), the cytotoxicity is -9.2%.

`CCOC(=O)c1ccc(Oc2cc(C)nc(SC)n2)cc1`: the cytotoxicity was 55.4% (active).

Consider `COc1ccc(-c2oc3ncn4nc(COc5ccccc5)nc4c3c2-c2ccc(OC)cc2)cc1`, for which the cytotoxicity is 57.9% (active).

Take `C=CCOC(=O)c1[nH]c2c(c1C)C(=O)CC(c1cc(OC)c(OC)c(OC)c1)C2` (stereo not drawn): the cytotoxicity was -9.9%.

With `O=C(O)CCC(=O)N1CCN(c2cccc(Cl)c2)CC1`, the cytotoxicity was -6.3%.

In the case of `COc1ccc(NC(=O)c2ccc(Cl)c(S(=O)(=O)N3CCc4ccccc4C3)c2)cn1`, the cytotoxicity is 80% (active).

In the case of `O=C1c2ccccc2C(=O)N1CCCc1nc2ccccc2c(=O)n1CCCn1ccnc1`, the cytotoxicity was -31.5%.

For `C=CCn1cnc2c(c1=O)c1nc3ccccc3nc1n2/N=C/c1cccc(OC)c1`, the cytotoxicity is 55.1% (active).

For `Cc1ccc(S(=O)(=O)Nc2ccc3c(c2)nc2n3CCN(Cc3ccccc3)C2)cc1`, the cytotoxicity is 6.9%.

With `O=C(COCCOCC(=O)N(c1ccccn1)C1CCCCC1)N(c1ccccn1)C1CCCCC1`, the cytotoxicity is -24%.

As to `Nc1ccc(CCS(N)(=O)=O)cc1`, the cytotoxicity is 12.4%.

As for `CCOC(=O)c1sc(NCCNc2nc(C)c(C(=O)OCC)s2)nc1C`, the cytotoxicity was 1%.

Turning to `Cc1nc(NCC2CCCO2)c2oc3ccccc3c2n1` (stereo not drawn), the cytotoxicity is 6.5%.

Consider `COC(=O)Cc1cc(=O)[nH]c(Nc2nc3ccccc3o2)n1`, for which the cytotoxicity was 11.4%.

For the compound `CCOC(=O)C1C(=O)CC(C)(O)C(C(=O)OCC)C1c1ccco1` (stereo not drawn), the cytotoxicity is 1.3%.

For `Cc1ccc2nsnc2c1S(=O)(=O)N1CCN(C(=O)C2CCCO2)CC1` (stereo not drawn), the cytotoxicity was -15.6%.

Take `CC(C)C(CC(=O)N1CCCCC1)C1CCOC(C)(C)C1` (stereo not drawn): the cytotoxicity is -5.8%.

`COc1ccc(-c2cc(=O)n(-c3nc4ccccc4[nH]3)[nH]2)cc1`: the cytotoxicity was 10.5%.

Take `OC(CN1CCN(c2ccccn2)CC1)Cn1c2ccccc2c2ccccc21` (stereo not drawn): the cytotoxicity was 53.3% (active).

As for `CCOc1ccc2[nH]c(=O)c(CN(Cc3cccs3)C(CC)c3nnnn3C(C)(C)CC)cc2c1` (stereo not drawn), the cytotoxicity is 30.4%.

With `O=C(NC1CCCCC1)N1CCC(n2c(=O)[nH]c3ccccc32)CC1`, the cytotoxicity was -0.1%.

As to `Cc1ccc(O)c(C(=O)c2cnc3c(c2)CN(CCC(C)C)C(=O)N3)c1`, the cytotoxicity was -6%.

Regarding `CN(C)c1nc(N)nc(CSc2nnnn2C)n1`, the cytotoxicity is 8.9%.

With `CCC(Sc1nc2cc3c(cc2c(=O)n1Cc1ccco1)OCO3)C(=O)Nc1ccccc1OC` (stereo not drawn), the cytotoxicity is -11.9%.

Regarding `COc1ccc2noc3c2c1C(=O)c1ccccc1-3`, the cytotoxicity is 72.7% (active).

`CCCCSc1nnc(C)c(=O)[nH]1`: the cytotoxicity is -3.8%.

`C=C(C)c1ccc(C(C)(C)NC(=O)NCc2ccco2)cc1`: the cytotoxicity was 8.8%.

For `Cc1nc(SCc2c(F)cccc2Cl)c2c(=O)n(C)c(=O)n(C)c2n1`, the cytotoxicity is -12.8%.

`CCOc1ccccc1NC(=O)Cn1nnc(C(=O)Nc2ccc(C)cc2)c1N`: the cytotoxicity was 5.2%.

`OC(Cn1ccnc1)c1ccc(Cl)cc1Cl` (stereo not drawn): the cytotoxicity was 0.4%.

Consider `CCCSc1nnc(Sc2nnnn2-c2ccccc2)s1`, for which the cytotoxicity was 88.2% (active).

For the compound `O=C(NC1CCCCC1)c1ccc(Cn2cc(Br)cn2)o1`, the cytotoxicity was -12.9%.

Consider `Cc1nnc2n1NC(c1ccc(Cl)cc1)C(C(=O)N1CCC(C)CC1)S2` (stereo not drawn), for which the cytotoxicity was -14.7%.

Take `Clc1ccc(OCCn2ccnc2)c(Cl)c1`: the cytotoxicity is -10.5%.

Regarding `CC(=O)NC1CCN(C(=O)N2CCCC2)CC1`, the cytotoxicity is 7.7%.

For `Cc1nc2ccccc2n1-c1ccccc1`, the cytotoxicity was -12.4%.

In the case of `COc1ccccc1CN(CC(=O)NCc1ccco1)C(=O)CNS(=O)(=O)c1ccccc1`, the cytotoxicity is 1.2%.

Turning to `CC(=O)N[C@H]1C[C@@H]1c1ccccc1`, the cytotoxicity was 6.6%.

For the compound `COc1cccc(/C=N/n2c(CO)nc3ccccc32)c1OC`, the cytotoxicity is -4.1%.

`COc1ccc(N2CCN(C(=O)CN3C(=O)C4CC=CCC4C3=O)CC2)cc1` (stereo not drawn): the cytotoxicity is 0.2%.

As for `COc1ccc(C2N(c3ccc(F)cc3)C(=O)C3CCCN32)cc1` (stereo not drawn), the cytotoxicity is -2.8%.

`Cc1ccc2nc(N3CCN(C(=O)c4cccs4)CC3)c(C#N)cc2c1`: the cytotoxicity was 2%.

Turning to `c1ccc2c(c1)nc(Nc1ccc3c(c1)OCO3)c1nnnn12`, the cytotoxicity was -10.2%.

`O=c1c2ccccc2nc(-c2ccccc2)n1CCCn1ccnc1`: the cytotoxicity is -22.7%.

With `Clc1ccccc1CNc1ncnc2nc[nH]c12`, the cytotoxicity was -10.1%.

On to `O=c1[nH]c2cc3c(cc2cc1CN(CCc1ccccc1)Cc1nnnn1C1CCCC1)OCCO3`, for which the cytotoxicity was -11.1%.

`Cn1c(Sc2nc3ccccc3n2C)nc2ccccc21`: the cytotoxicity is 21.7%.

With `CN(C)CC(C(=O)c1ccccc1)c1ccccc1` (stereo not drawn), the cytotoxicity is 100% (active).

`CC1C(=O)C(C)C(c2ccc3c(c2)OCO3)NC1c1ccc2c(c1)OCO2` (stereo not drawn): the cytotoxicity is 1.3%.

Consider `Cc1ccc(OCC(=O)NCCO)cc1C`, for which the cytotoxicity was 9.8%.

With `COc1cc(NC(=O)Nc2cccc(Cl)c2)c(OC)cc1NC(=O)CN1CCCCC1`, the cytotoxicity was 89.7% (active).

On to `CCOC(=O)c1[nH]c2c(c1C)C(=O)CC(c1ccc(F)cc1)C2` (stereo not drawn), for which the cytotoxicity was 58.4% (active).

On to `Cc1c(NC(=O)c2ccc3c(c2)OCO3)cccc1-c1nc2ccccc2o1`, for which the cytotoxicity was -4.5%.

Take `Cc1ccc(-c2nc3cc(C)ccc3o2)cc1`: the cytotoxicity was 8.8%.

In the case of `N#Cc1c(NCCO)nc(NCc2ccccc2)c2c1CCN(Cc1ccccc1)C2`, the cytotoxicity was 40.8%.

Consider `CCc1nnc(NC(=O)CSc2nnc(-c3ccccc3OC)n2-c2ccccc2)s1`, for which the cytotoxicity is -6.6%.
